Pf Dd2 inh = qHTS Primary assay for Inhibitors of Plasmodium falciparum Dd2 growth in vitro; 4.3% of 120,000 active; P. falciparum Dd2 growth, SYBR Green, 72 h; AID 1347417, 2020; Potency, µM (doses to about 28.9 µM), for the others: top-dose activity, negative = inhibition, actives largely listed as inhibitors; active means well fitted inhibition curve with a large enough effect;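 further: plate controls were DMSO vehicle for no effect and reference drug for full effect; nearly all actives have a fitted effect of over 65% in size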
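Infected erythrocytes (Dd2, 0.3% parasitemia, 2.5% hematocrit final) are added to compound in RPMI-1640/Albumax II medium, grown 72 h at 37C in low oxygen, then lysed with saponin/Triton-X containing SYBR Green and read by fluorescence.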
* = called active by the depositor; i = inactive; [ ] = remark or other dose. Only a selection was taken, and hits are over-represented in it overall. Potency means the concentration at half of the fitted maximal effect.

SMILES	Pf Dd2 inh
COc1cc(F)ccc1-c1cc(C(=O)NCc2c(C)cc(C)[nH]c2=O)c2c(c1)N(C(C)C)CCO2	-27%
Cc1noc(C)c1S(=O)(=O)N1CCCCC(NC(=O)c2c[nH]c(=O)cn2)C1 (stereo unspecified)	-6%
O=C(NC1CCN(c2cc(-c3ccc(F)cc3)[nH]n2)C1)c1ccccc1 (stereo unspecified)	-9%
C[C@@H](NC(=O)C[C@@H]1c2nc(-c3cccnc3)sc2C[C@@H]2[C@](C)(CO)[C@H](O)CC[C@]21C)c1ccccc1	-24%
Cc1ccc(CN2CCSc3ccc(C(=O)N4CCN(c5ccc(Cl)cc5)CC4)cc32)cc1	8.9µM*
CCOC(=O)c1c(Nc2cccc(C)c2)nnc(-c2ccccc2)c1-c1ccccc1	i
O=C(Nc1ccc(C(F)(F)F)cc1)N1CCC2(CC1)C(=O)NCN2Cc1ccc(Cl)cc1	-5%
O=C(CSc1nc2ccccc2n1Cc1ccccc1)NCc1ccccc1	-26%
CC1=NOC2(CCN(Cc3ccc(C)cc3)CC2)C1	i
CCC(=O)N1CCc2c(C(=O)NCc3cc(OC)ccc3OC)cccc21	i
COc1ccc2nc3n(c2c1)[C@@H](CNC(=O)c1ccc(F)cc1)COC3	i
CC1=C[C@@H](CC#N)[C@H](C(C)C)C[C@H]1CC(=O)N1CCN(c2cnccn2)CC1	7.1µM*
COc1cccc(C(=O)N[C@H]2[C@H](O)[C@H](O)C[C@@H]2c2cccnc2)c1	10%[44.1 µM]
CN(CC1CCOC1)C(=O)Nc1ccc(F)cc1 (stereo unspecified)	i[5.79 µM]
Brc1ccc(CN2CCC(c3nc4ncccc4[nH]3)C2)cc1 (stereo unspecified)	-26%
COCCN1C(=O)c2[nH]nc(-c3cc(C)ccc3O)c2C1c1ccc(C(C)C)cc1 (stereo unspecified)	8.9µM*
O=c1oc2c3c(ccc2c2ccccc12)OCN(Cc1ccccc1Cl)C3	5.6µM*
COc1cccc(-c2cc3c(ccn3CC3CCN(C)CC3)c(N3CCOCC3)n2)c1	6.3µM*
COc1ccc(CCN(Cc2ccccc2F)CC2(O)CCCNC2)cc1 (stereo unspecified)	13µM*
CCCCc1ncc(CN2CCCC(c3cccc(C(=O)O)c3)C2)[nH]1 (stereo unspecified)	-2%
CN(C)c1nc2c(c(=O)[nH]1)CCN(CCc1ccccc1)CC2	-7%[5.79 µM]
OCCC1CN(c2nc(-c3ccccc3)nc3c2CCC3)CCN1C1CCCC1 (stereo unspecified)	10µM*
CCc1ccc2occ(CC(=O)N(Cc3ccc(N(C)C)cc3)C3CCS(=O)(=O)C3)c2c1 (stereo unspecified)	-14%
C=CCNC(=O)CCc1c(C)nn(-c2ccc(F)cc2)c1Oc1ccccc1F	i
CC(=O)Nc1cccc(C(=O)NCCn2ccn3nc(-c4ccc(F)cc4)cc3c2=O)c1	-1%
SMILES	Pf Dd2 inh
CCN(CC)CCN(C(=O)c1ccco1)c1nc2ccc(Cl)cc2s1	-5%
Cc1cc(C)n(CCC(=O)N2CC(F)(F)C[C@H]2c2nc(C)no2)n1	-5%
COc1ccc(-n2ncc(C(=O)NCCc3ccsc3)c2C2CCN(C(=O)OC(C)(C)C)CC2)cc1	-27%
Cc1nc2c(c(-c3ccc(O)cc3)n1)CN(Cc1cncs1)CC2	-7%[44.1 µM]
COc1ccc(OC)c(NC(=O)c2noc3c2CCCC3)c1	-14%
COCc1nc2nc(-c3ccccc3)c(-c3cccnc3)cc2n1C	-6%[44.1 µM]
CCc1ccccc1S(=O)(=O)Nc1cccn2nc(C(C)C)nc12	8.9µM*
CCOC(=O)C1CCCCN1C(=O)c1cn(C(c2ccccc2)c2ccccc2)nn1 (stereo unspecified)	-14%
O=C(Nc1ccc2oc(-c3cccc4c(Br)cccc34)nc2c1)c1cccc(Cl)c1	i
CCOC(=O)c1c(NC(=O)CSc2cn(CCNC(=O)c3ccc(OCC)cc3)c3ccccc23)sc2c1CCCC2	i
COC(=O)C1CCCN1C(=O)c1c(C)oc2c1CN(Cc1ccc(C)cc1)CC2 (stereo unspecified)	-27%
CCOCC(=O)N1CCC(Nc2nccnc2OC)CC1	49%[5.79 µM]
COCCn1ccnc1C1CCCN(c2ncnc3c2CCC3)C1 (stereo unspecified)	4%
CN(C)CCCC(=O)NC[C@@H]1CC[C@H]2C[C@@H]1C2(C)C	10µM*
CCCCS(=O)(=O)N1CCC2(CC1)CN(C(C)=O)CC2COC (stereo unspecified)	1%
COc1ccccc1CC(=O)N1CCC(c2n[nH]c(=O)n2Cc2ccc(F)cc2)CC1	-16%
COCCC(=O)N[C@@H]1CN(S(C)(=O)=O)C[C@H]1CN(C)C	49%
Cc1cc(C)c(Cn2c3ccccc3c3cnn(CC(=O)NCc4ccccn4)c(=O)c32)c(C)c1	10µM*
Cc1ccc(CN2C(=O)c3ccccc3Sc3ccc(C(=O)N4CCC5(CC4)OCCO5)cc32)cc1	8.9µM*
Cc1ccc(S(=O)(=O)N2CCCC(Cn3c(C)nc4cccnc43)C2)cc1Cl (stereo unspecified)	7.1µM*
COCCn1cc(CN2CCN(c3ccccn3)CC2)ccc1=O	5%
COc1ccccc1N1CCN(C(=O)CCS(=O)(=O)c2cc(Br)cc3c2N(C(=O)C2CC2)CC3)CC1	10µM*
O=C(c1ccccc1F)N1CCC2(C1)C(=NC1CCCCC1)NC(=O)N2c1cc(F)cc(F)c1 (stereo unspecified)	-4%
O=C(c1cccnc1)N1CCCCC1c1noc(COc2ccc(F)cc2)n1 (stereo unspecified)	i
C[C@@]1(O)CCN(Cc2ccc3c4c(cccc24)C(=O)OC3)C[C@@H]1O	0%
SMILES	Pf Dd2 inh
O=C(Nc1ccc(-c2nnc3n2CCCC3)cc1)c1nccc2ccccc12	-8%
CN(C)CCN(C)C[C@@H]1CN(C(=O)c2ccc(=O)n(C)c2)C[C@@H]1CO	-1%
COc1ccc(Nc2nc(-c3ccccc3F)nc3ccccc23)cc1OC	i
Cc1ccc(CN(C)C(C)c2cccs2)cc1 (stereo unspecified)	-13%[44.1 µM]
CC1=C(C(=O)OC(C)C)C(c2ccc([N+](=O)[O-])cc2)N2C(CC(=O)N3CCCC3)=CSC2=N1 (stereo unspecified)	2.8µM*
COc1cccc(CN2C(=O)OC3(CCN(C(=O)CCc4cccnc4)CC3)C2(C)c2cccnc2)c1 (stereo unspecified)	i
O[C@@H]1C[C@@H](c2nc(-c3ccc4c(c3)OCO4)no2)N(Cc2ccccc2)C1	i
CC(C)c1ccccc1OCC(=O)c1ccc2c(c1)N(CC(=O)NCC1CC1)C(=O)CO2	i
O=C(NC1CCCCC1)[C@@H]1C[C@@H](O)CN1C1CCN(C(=O)c2ccc3ncccc3c2)CC1	i
Cc1ccc(C)c(CN2C(=O)c3ccccc3Sc3ccc(C(=O)NCc4ccc5c(c4)OCO5)cc32)c1	8.9µM*
Cc1nc(SCC(=O)Nc2ccc(C)c(Cl)c2)cc(-c2ccccc2)n1	2%
COCCCNc1nc2c(S(=O)(=O)c3ccccc3)nnn2c2ccccc12	1%
CNC(=O)C1(N2CCC[C@H]2C(=O)NC2CCOCC2)CCOCC1	0%[44.1 µM]
Cc1cccc(-c2noc([C@@H]3Cc4nc[nH]c4CN3C(=O)C3CCCCC3)n2)c1	-12%[44.1 µM]
COc1ccc(-c2nc(C)nc3c2CN(C(=O)c2ccc4c(c2)OCO4)CC3)cc1	-12%
Cn1cc(CN2CCN(C(=O)Cc3ccccc3)CC2)ccc1=O	0%
Cc1nnc([C@H]2CCN(Cc3ccccc3)C2)o1	i
O=C(c1cccs1)N1CC[C@H](c2nnc(-c3ccc(Cl)cc3)o2)C1	-15%[44.1 µM]
COc1ccc(Nc2cc(C(=O)NCCCN(C)Cc3ccccc3)c3ccccc3n2)c(OC)c1	17%
C[C@@]1(O)CCN(CC2CCCCC2)C[C@H]1N1CCCC1	-18%[5.79 µM]
COc1cccc(CNC(=O)[C@@H]2C[C@@H](O)CN2C2CCN(C(=O)c3ccncc3)CC2)c1	-19%
COCCN(C)C[C@H]1C[C@@H](CO)CN(C(=O)c2ccc(F)cc2C)C1	-12%

Compound activity deposited in PubChem BioAssay by National Center for Advancing Translational Sciences (NCATS).
